KAT2A inh – inhibitors of human GCN5L2 histone acetyltransferase. Potency, µM (highest dose often 58.9 µM), for inactives: at the top dose activity change, negative = inhibition, most hits filed as inhibitors. 390,000 tested, 0.21% active. Q92830. GCN5L2 HAT assay, ThioGlo1 CoA-SH fluorescence; further: potency means the concentration at half of the fitted maximal effect; on the % scale 0 is the no-effect control and ±100 the full control effect
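qHTS, 1536-well. 20nM enzyme, pH 7.5 HEPES/EDTA/Tween-20 buffer; 15 min compound preinc., RT. Start: 75uM H3(1-25), 70uM AcCoA, 50uM ThioGlo1. Read Ex340/Em540 at t=0 (autofluorescence flag) and t=20 min.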
Vif-A3G inh – blocks the Vif interaction with human APOBEC3G; Potency, µM (highest dose often 46.1 µM), for inactives: at the highest dose activity, negative = active, most hits filed as inhibitors; Q9HC16; 410,000 tested, 0.076% active; HeLa A3G-eYFP + Vif (tagged APOBEC3G with the HIV-1 protein that degrades it), YFP fluorescence, overnight; further: potency means the concentration at half of the fitted maximal effect; on the % scale 0 is the no-effect control and ±100 the full control effect; nearly all actives have a fitted effect of over 60% in size
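HeLa cells stably expressing Vif and C-terminally eYFP-tagged A3G, seeded overnight at 37 deg C, then exposed to compound by pintool overnight at 37 deg C. Rise in yellow fluorescence (Ex 488/Em 500-530, Acumen) marks blocked Vif-driven A3G degradation.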
GoLoco inh red – RGS12 GoLoco-Gai1 interaction inhibition. 230,000 tested, 0.44% active. Potency, µM (doses to about 61.6 µM), for inactives: at the top dose activity, negative = inhibition, usual class: inhibitors. AID 880. Gai1:RGS12 GoLoco peptide FP, rhodamine, 10 min. P63096; active means well fitted inhibition curve with a large enough effect, not every such curve was filed as active; inactive means no such curve, though single readings can be large or run the other way; further: potency means the concentration at half of the fitted maximal effect; on the % scale 0 is the no-effect control and ±100 the full control effect; nearly all actives have a fitted effect of over 30% in size
Vif-APOBEC3F blk – blocks the Vif interaction with APOBEC3F | Potency, µM (titrated, usually from 46.1 µM), inactives show at the highest dose activity, negative = active | HeLa A3F-eYFP + Vif (tagged APOBEC3F with the HIV-1 protein that degrades it), YFP fluorescence increase | 390,000 tested, 0.2% active; further: potency means the concentration at half of the fitted maximal effect; % of control where 0% means no effect; nearly all actives have a fitted effect of over 65% in size
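HeLa cells stably expressing A3F-eYFP plus Vif, plated and incubated overnight at 37 deg C, then exposed to compounds overnight at 37 deg C. Blocked degradation read as raised yellow fluorescence (Ex 488/Em 500-530).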
IL2 activator – IL-2 activation; IL-2 activation reporter assay, cell-based qHTS; stimulated with anti-CD3/CD4/CD28 beads; in transgenic mouse T cells; activation, % (series mostly up to about 46 µM); 360,000 tested, 0.065% active; in the data active means activation above about 50%; inconclusive means mostly about 30% to 49%; further: 0% is about no effect
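Unstimulated transgenic mouse T cells; 60-min compound exposure; bead-based TCR/CD4/CD28 stimulation; 18 h culture, 37 degrees C; dual fluorescence (EGFP, DsRed) plate cytometry.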
PKM2 activator – activators of human pyruvate kinase M2. P14618. purified PKM2, Kinase-Glo ATP luminescence, activation; response scale: 0% is enzyme alone, no compound. Potency, µM (doses to about 57.5 µM), for the others: at the top dose activation, hits mostly activators. 260,000 tested, 0.34% active. AID 1631; further: potency means the concentration at half of the fitted maximal effect; on the % scale 0 is the no-effect control and ±100 the full control effect; nearly all actives have a fitted effect of over 55% in size
Target sequence (P14618 whole entry, looked up): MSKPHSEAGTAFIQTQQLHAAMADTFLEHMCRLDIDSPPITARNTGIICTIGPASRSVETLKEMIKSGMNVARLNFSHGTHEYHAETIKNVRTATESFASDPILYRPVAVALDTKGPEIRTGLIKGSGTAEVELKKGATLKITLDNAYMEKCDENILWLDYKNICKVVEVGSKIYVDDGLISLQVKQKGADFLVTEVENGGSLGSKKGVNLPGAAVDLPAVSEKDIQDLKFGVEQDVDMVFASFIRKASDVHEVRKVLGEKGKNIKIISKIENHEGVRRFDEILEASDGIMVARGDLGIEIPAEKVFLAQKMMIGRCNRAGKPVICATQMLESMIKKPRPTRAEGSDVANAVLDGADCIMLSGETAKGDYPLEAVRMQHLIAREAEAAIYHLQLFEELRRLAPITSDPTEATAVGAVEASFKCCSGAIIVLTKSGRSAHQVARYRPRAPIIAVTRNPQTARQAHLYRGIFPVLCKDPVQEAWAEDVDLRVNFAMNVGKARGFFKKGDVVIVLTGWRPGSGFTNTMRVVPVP
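hPK-M2, >95% pure; 0.1 mM ADP / 0.5 mM PEP final; imidazole pH7.2 buffer w/ 7 mM MgCl2, 50 mM KCl; 1 h RT; Kinase-Glo lum. Intermediate enzyme activity for dual inhibitor/activator qHTS.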
Active calls of the source: *; ! = not active in a repeat. Only some compounds are listed: those with a hit (about 0.77% of all), similar ones and a draw of the others. Unless noted, the call rests on the fitted dose curve; in most records, active means well fitted curve in the direction sought with a large enough effect; inconclusive means small, poorly fitted or top-dose-only effect, or another doubt; inactive means no such curve, though single readings can be large; an effect the other way counts as inactive or inconclusive.

How did CC[n+]1c(/C=C/C=C/N(C(C)=O)c2ccccc2)sc2cc(OC)ccc21 do in these assays?
KAT2A inh: -6%; Vif-A3G inh: 3%; GoLoco inh red: -134%; Vif-APOBEC3F blk: -1%; IL2 activator: 55*; PKM2 activator: 3%

How did COC(=O)c1cc(C)nc(Nc2nc(C(N)Cc3ccc(F)cc3)cs2)n1 (centres undefined) do in these assays?
Vif-A3G inh: 1%; IL2 activator: 1

Results for Cc1ccc(S(=O)(=O)/C=C\C#N)cc1 ?
KAT2A inh: 28µM*; GoLoco inh red: -1%

Results for COc1ccc(C2=NS(=O)(=O)N(C)C(C(=O)Nc3cc(C)ccc3O)=C2)cc1OC ?
KAT2A inh: 35µM*!; Vif-A3G inh: -4%; Vif-APOBEC3F blk: -1%; IL2 activator: -3; PKM2 activator: -4%

Results for O=C(O)c1cc(-c2ccco2)nn1-c1ccc(Cl)cc1 ?
KAT2A inh: 20µM*; Vif-A3G inh: -2%; GoLoco inh red: 4%; Vif-APOBEC3F blk: -7%; IL2 activator: 1; PKM2 activator: -20%

How did Cc1cc(SCn2nnc3ccccc3c2=O)nc2ccccc12 do in these assays?
KAT2A inh: -3%; Vif-A3G inh: -1%; GoLoco inh red: 10%; Vif-APOBEC3F blk: -13%; IL2 activator: 0; PKM2 activator: 3%

How did O=C(NCCN1C(=O)S/C(=C\c2cccs2)C1=O)c1ccc(=O)[nH]c1 do in these assays?
KAT2A inh: -3%; GoLoco inh red: -15%; PKM2 activator: 4.5µM*

What do the screens show for `O=C(C1=NN(c2ccccc2)C2C(=O)N(c3ccccc3)C(=O)C12)c1ccccc1` (centres undefined)?
KAT2A inh: inconclusive; Vif-A3G inh: -1%; GoLoco inh red: 13%; Vif-APOBEC3F blk: inconclusive; IL2 activator: 4; PKM2 activator: 4%

Results for O=C(C(=O)N1CCCc2ccccc21)c1c[nH]c2ccccc12 ?
KAT2A inh: -14%; Vif-A3G inh: -5%; GoLoco inh red: -7%; Vif-APOBEC3F blk: 1%; IL2 activator: -2; PKM2 activator: 35µM*

Results for COc1ccc(C(C(=O)NCC2CCCO2)N(C(=O)CNC(=O)c2cccs2)c2ccccc2)cc1OC (centres undefined) ?
KAT2A inh: 0%; Vif-A3G inh: -1%; GoLoco inh red: 9%; Vif-APOBEC3F blk: 0%; IL2 activator: 0; PKM2 activator: -33%

What do the screens show for `Cc1ccccc1-n1nnnc1SCC(=O)c1c(N)n(C)c(=O)n(C)c1=O`?
KAT2A inh: 0%; Vif-A3G inh: -1%; GoLoco inh red: -8%; Vif-APOBEC3F blk: 1%; IL2 activator: -1; PKM2 activator: 2%

What do the screens show for `COc1ccc2c(c1)O[C@@H](c1ccc3c(c1)OCO3)[C@H](OC(=O)N[C@H](C)C1CCCCC1)C2=O`?
GoLoco inh red: 32µM*

What do the screens show for `O=C(NNc1c(Cl)cccc1Cl)c1sccc1Cl`?
KAT2A inh: inconclusive; Vif-A3G inh: -4%; GoLoco inh red: 1%; Vif-APOBEC3F blk: 9%; IL2 activator: -1; PKM2 activator: 16µM*

Results for Fc1ccc(-c2cnn3c(-c4cccs4)ccnc23)cc1 ?
KAT2A inh: -19%; Vif-A3G inh: inconclusive; GoLoco inh red: -14%; Vif-APOBEC3F blk: inconclusive; IL2 activator: 106*; PKM2 activator: -19%

Results for C/C(=N\NC(=O)c1nn(C)cc1Br)c1cccc(NC(=O)c2ccncc2)c1 ?
KAT2A inh: -3%; Vif-A3G inh: 1%; GoLoco inh red: 5%; Vif-APOBEC3F blk: -6%; IL2 activator: 0; PKM2 activator: -10%

What do the screens show for `N#CC1=C2SCN(C3CCCCC3)CN2C(=O)CC1c1ccc(Br)cc1` (centres undefined)?
KAT2A inh: 35µM*; Vif-A3G inh: -3%; Vif-APOBEC3F blk: 3%

How did CCCCCCCCCCCCCCCCC(C(=O)O)C(O)(CC(=O)O)C(=O)O (centres undefined) do in these assays?
KAT2A inh: 1.1µM*

How did CCN1/C(=C/c2ccc3cc(C)ccc3[n+]2CC)Sc2cc(C)c(C)cc21 do in these assays?
KAT2A inh: 0%; Vif-A3G inh: inconclusive; GoLoco inh red: 217%; Vif-APOBEC3F blk: inconclusive; IL2 activator: 1; PKM2 activator: -12%

What do the screens show for `O=C1c2ccccc2[C@@H]2CC(O)C(O)CCN12` (some centres undefined)?
KAT2A inh: -2%; Vif-A3G inh: -2%; Vif-APOBEC3F blk: -4%; IL2 activator: 1

What do the screens show for `COc1ccc(-c2nc(C(=O)Nc3cccc(C(C)=O)c3)nn2-c2ccc(Cl)cc2)cc1`?
KAT2A inh: -3%; Vif-A3G inh: 5%; Vif-APOBEC3F blk: -4%

Results for COc1ccc(NC(=O)CN(C)S(=O)(=O)c2ccc(Cl)cc2)c([N+](=O)[O-])c1 ?
KAT2A inh: 1%; Vif-A3G inh: -24%; GoLoco inh red: 4%; Vif-APOBEC3F blk: inconclusive; IL2 activator: 2; PKM2 activator: 1%

How did CCOc1cc(/C=C(\C#N)C(N)=O)ccc1OS(=O)(=O)c1ccccc1 do in these assays?
KAT2A inh: -7%; Vif-A3G inh: -2%; GoLoco inh red: 8%; Vif-APOBEC3F blk: 6%; IL2 activator: 0; PKM2 activator: 14µM*

Results for COc1ccc(C2Nc3ccccc3C(=O)N2Cc2ccco2)cc1CN1C(=O)c2ccccc2C1=O (centres undefined) ?
KAT2A inh: -3%; Vif-A3G inh: -5%; GoLoco inh red: 5%; Vif-APOBEC3F blk: -9%; IL2 activator: -1; PKM2 activator: 20µM*!

Results for N#C/C(=C/c1ccc(N2CCOCC2)o1)c1ccc(Cl)cc1 ?
KAT2A inh: -22%; Vif-A3G inh: 7.1µM*; GoLoco inh red: -2%; Vif-APOBEC3F blk: inconclusive; IL2 activator: 7; PKM2 activator: 1.3µM*

Results for COCCCNC(=O)C(C#N)c1nc2ccccc2nc1N1CCN(Cc2ccccc2)CC1 (centres undefined) ?
KAT2A inh: 1%; Vif-A3G inh: -16%; GoLoco inh red: 7%; Vif-APOBEC3F blk: -30%; IL2 activator: 96*; PKM2 activator: -1%

Results for COc1cc(C2=NOC(C(=O)NCc3cccnc3)C2)cc(OC)c1OC (centres undefined) ?
KAT2A inh: -2%; Vif-A3G inh: -24%; Vif-APOBEC3F blk: -4%; IL2 activator: 0

What do the screens show for `C=CCSSSCC=C`?
KAT2A inh: 22µM*; GoLoco inh red: 2%

Screening data (PubChem BioAssay)
